The source of these data is PubChem BioAssay (NCATS).

Results filed as inconclusive are left out. A call without a number means that no potency is given here. Active and inactive are the calls of the source. Calls come from the whole dose curve.

Thyroid hormone receptor beta (Homo sapiens), sequence (P10828 whole entry, looked up): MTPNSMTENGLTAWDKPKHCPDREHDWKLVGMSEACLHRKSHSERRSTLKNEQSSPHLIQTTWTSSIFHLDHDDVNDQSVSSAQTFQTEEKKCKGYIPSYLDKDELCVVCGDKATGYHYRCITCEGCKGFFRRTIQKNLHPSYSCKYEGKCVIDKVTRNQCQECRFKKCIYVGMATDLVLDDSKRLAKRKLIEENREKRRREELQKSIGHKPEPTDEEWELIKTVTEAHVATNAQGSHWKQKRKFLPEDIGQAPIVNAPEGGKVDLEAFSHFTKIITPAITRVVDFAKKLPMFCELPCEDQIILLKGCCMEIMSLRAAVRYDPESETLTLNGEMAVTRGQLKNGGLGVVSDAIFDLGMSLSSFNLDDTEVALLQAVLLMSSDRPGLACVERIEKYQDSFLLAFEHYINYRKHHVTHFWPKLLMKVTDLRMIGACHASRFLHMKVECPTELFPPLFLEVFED

For the assay, the target named is Thyroid hormone receptor beta (Homo sapiens) (UniProt P10828). Briefly: qHTS assay for small molecule agonists of thyroid hormone receptor beta signaling (AID 588545). The settings on record: TR-UAS-bla GripTite HEK 293, beta-lactamase ratio, agonist mode, 18 h; series mostly up to 76.7 µM. The text has this:
NIH Chemical Genomics Center [NCGC]
U.S. Environmental Protection Agency [EPA]
National Institutes of Environmental Health Sciences [NIEHS]
National Toxicology Program [NTP]
Thyroid hormone receptor (TR) belongs to nuclear hormone receptor superfamily. There are two subtypes for TR: TR-alpha and TR-beta. TR-beta plays a major role in regulating plasma cholesterol levels and it mediates the biological activities of thyroid hormone. Screening environmental chemicals on TR-beta signaling will provide important information for the mechanism of compound action.
NCGC Assay Protocol Summary
Using a beta-lactamase reporter-gene under control of the TR response element, a cell-based assay [GeneBLAzer TR-UAS-bla-GripTite assay developed by Invitrogen] was used to measure TR-beta signaling in agonist mode. TR-UAS-bla-GripTite HEK 293 cells were used with assay medium containing 2% charcoal/dextran FBS, 0.1 mM NEAA and 1 mM sodium pyruvate. The assay was performed in clear bottom black Greiner 1536-well plates. T3 was used as a positive control in the screen. Library compounds were measured for their ability to stimulate the reporter gene activity. Compounds were screened in a titration series in 1536-well format. The fluorescence intensity (405 nm excitation, 460/530 nm emission) was measured using an EnVision plate reader. Data was normalized relative to T3 control (10 nM, 100%), and DMSO only wells (basal, 0%). Concentration-response titration points for each compound were fitted to the Hill equation yielding concentrations of half-maximal stimulation (EC50) and maximal response (efficacy) values.
qHTS protocol for TR-beta beta-lactamase assay in agonist mode
[Step] [Parameter] [Value] [Description]
1. Reagent; 6 uL; 2500 cells/well
2. Incubation; 37 C for 4 hrs
- Dose response; start 3.8 uM, 1:3 dilutions, duplicates in first column
- Two columns of each 10 and 0.4 nM (finals) concentrations.
5. Incubation; 37 C for 18 hrs
6. Detection reagent; 1 uL of CCF4-dye
7. Incubation; RT for 2 hrs
8. Detection; Fluorescence; Envision plate reader
Turning to `FC(F)(F)c1ccc(Cl)cc1`, the Potency result was “inactive”.

In the case of `OC(c1ccc(Cl)cc1)(c1ccc(Cl)cc1)C(Cl)(Cl)Cl`, the Potency entry is “inactive”.

As for `CCNc1nc(NC(C)(C)C)nc(SC)n1`, the Potency entry is “inactive”.

In the case of `CCNc1nc(Cl)nc(NC(C)(C)C#N)n1`, the Potency entry was “inactive”.

As to `O=P(OCC(Br)CBr)(OCC(Br)CBr)OCC(Br)CBr` (stereo not given), the Potency entry was “inactive”.

Turning to `CNC(=O)N(C)c1nc2ccccc2s1`, the Potency result was “inactive”.

On to `CCNc1nc(Cl)nc(NC(C)(C)C)n1`, for which the Potency entry is “inactive”.

As for `[Ga]#[As]`, the Potency result is “inactive”.

In the case of `COc1nn(C(=O)NS(=O)(=O)c2ccccc2OC(F)(F)F)c(=O)n1C`, the Potency entry was “inactive”.

For the molecule `CSc1nc(NC(C)C)nc(NC(C)C)n1`, the Potency entry was “inactive”.

As to `O=[N+]([O-])c1ccc(Oc2ccc(C(F)(F)F)cc2[N+](=O)[O-])cc1`, the Potency entry was “inactive”.

`FC(F)(F)c1ccc(OCCCOc2c(Cl)cc(OCC=C(Cl)Cl)cc2Cl)nc1`: the Potency result was “inactive”.

On to `COC[C@H](C)N(C(=O)CCl)c1c(C)csc1C`, for which the Potency result was “inactive”.

`CNc1cnn(-c2cccc(C(F)(F)F)c2)c(=O)c1Cl`: the Potency result is “inactive”.

As to `CC1=C(C(=O)Nc2ccccc2)SCCO1`, the Potency result was “inactive”.

For `CCNS(=O)(=O)C(F)(F)C(F)(F)C(F)(F)C(F)(F)C(F)(F)C(F)(F)C(F)(F)C(F)(F)F`, the Potency result was “inactive”.

In the case of `CN(C)c1nc(=O)n(C2CCCCC2)c(=O)n1C`, the Potency entry is “inactive”.

With `CCOC(=O)Nc1cccc(OC(=O)Nc2ccccc2)c1`, the Potency result was “inactive”.

As to `CS(=O)(=O)c1cc(C(F)(F)F)ccc1C(=O)c1cnoc1C1CC1`, the Potency result is “inactive”.

As to `CC(C)(C)C(=O)[C@H](Oc1ccc(Cl)cc1)n1cncn1`, the Potency entry was “inactive”.

As for `O=C=Nc1ccc(Cl)cc1`, the Potency result is “inactive”.

Consider `CCOP(=O)(OCC)Oc1cc(C)nc(C(C)C)n1`, for which the Potency entry was “inactive”.

For `CC1COC(Cn2cncn2)(c2ccc(Oc3ccc(Cl)cc3)cc2Cl)O1` (stereo not given), the Potency entry is “inactive”.

Regarding `CCC(C)(C)c1cc(-n2nc3ccccc3n2)c(O)c(C(C)(C)CC)c1`, the Potency entry was “inactive”.

Turning to `COc1nc(C)nc(NC(=O)NS(=O)(=O)c2ccccc2CCC(F)(F)F)n1`, the Potency result was “inactive”.

Turning to `CC(C)C1(C)N=C(c2ncccc2C(=O)O)NC1=O` (stereo not given), the Potency result was “inactive”.

As for `O=[N+]([O-])c1ccc2ccc3cccc4ccc1c2c34`, the Potency result is “inactive”.

On to `CNC(=O)O/N=C(\SC)C(=O)N(C)C`, for which the Potency entry is “inactive”.

For `CC1(C)[C@@H](C=C(Cl)Cl)[C@@H]1C(=O)OCc1cccc(Oc2ccccc2)c1`, the Potency entry was “inactive”.

In the case of `N#CC(CCc1ccc(Cl)cc1)(Cn1cncn1)c1ccccc1` (stereo not given), the Potency entry was “inactive”.

On to `O=P(O)(O)CCCl`, for which the Potency entry is “inactive”.

On to `CNC(=O)Oc1cc(C)cc(C(C)C)c1`, for which the Potency entry was “inactive”.

Consider `CCOS(=O)(=O)OCC`, for which the Potency result is “inactive”.

As for `Cc1cc(C)nc(NC(=O)NS(=O)(=O)c2ccccc2C(=O)OC2COC2)n1`, the Potency result is “inactive”.

For the molecule `COP(=O)(OC)Oc1ccc([N+](=O)[O-])cc1`, the Potency result is “inactive”.

For the molecule `C=CC1(C)OC(=O)N(c2cc(Cl)cc(Cl)c2)C1=O` (stereo not given), the Potency result was “inactive”.

On to `COC(=O)c1ccccc1CS(=O)(=O)NC(=O)Nc1nc(OC)cc(OC)n1`, for which the Potency entry is “inactive”.

Turning to `CN(C)c1ccc(C(=O)c2ccc(N(C)C)cc2)cc1`, the Potency result was “inactive”.

Turning to `CC1=C(C(=O)Nc2ccccc2)S(=O)(=O)CCO1`, the Potency result is “inactive”.

In the case of `C=CC(=O)NCO`, the Potency entry is “inactive”.
